Twelve compounds from ChEMBL document CHEMBL2218924, “A broad activity screen in support of a chemogenomic map for kinase signalling research and drug discovery” (Biochem J, 2013) can be followed below.

Structures are written as SMILES.

For this test, the target named is Serine/threonine-protein kinase mTOR (Homo sapiens) (UniProt P42345). The conditions noted are these: at 10 µM.
The term residual activity denotes the signal under treatment as a percentage of the control signal. Take `Cc1cc2ncc(-c3ccccc3)nc2cc1C`: the residual activity worked out at 83%.

As to `COc1cc2ncnc(Nc3ccc(NC(=O)c4ccccc4)cc3)c2cc1OC`, the residual activity was 75%.

For the compound `Nc1cccc(-c2cc3c(Oc4cccc(O)c4)ncnc3[nH]2)c1`, the residual activity worked out at 94%.

Regarding `N#CC(C#N)=C(N)/C(C#N)=C/c1ccc(O)cc1`, the residual activity turned out to be 61%.

In the case of `c1ccc(-c2n[nH]cc2-c2ccnc3ccccc23)nc1`, the residual activity is 102%.

For the compound `COc1ccc(C(=O)Nc2sc3c(c2C(N)=O)CCCC3)cc1OC`, the residual activity turned out to be 88%.

Take `COc1cc2ncnc(Nc3ccc(O)c(Br)c3)c2cc1OC`: the residual activity came out at 101%.

In the case of `N#Cc1cnc2cnc(NCc3cccnc3)cc2c1Nc1ccc(F)c(Cl)c1`, the residual activity was found to be 96%.

Turning to `CO[C@H]1[C@@H](OC)C[C@H](C)[C@@H](OC)C2=CC(=O)C=C(NC(=O)/C(C)=C/C=C/[C@H](OC)[C@@H](OC(N)=O)/C(C)=C/[C@@H]1C)C2=O`, the residual activity was found to be 89%.

Turning to `Cc1ccc(S(=O)(=O)/C=C/C#N)cc1`, the residual activity was found to be 82%.

In the case of `CC(=O)O/N=C1\C(=C2\C(=O)Nc3cc(Br)ccc32)Nc2ccccc21`, the residual activity stood at 84%.

As for `Nc1ccc2ncnc(NCCc3ccc(Oc4ccccc4)cc3)c2c1`, the residual activity was 63%.
